# Source: PubChem BioAssay AID1159577 (Broad Institute, 2015)
# The campaign covered roughly 1,300 compounds. About 240 (18%) were called active. Another 8% or so got no clear call; they are omitted. How the calls were made is not given here. These entries were drawn from the full list. Measured potencies and affinities stand elsewhere.
# Assay: HepG2 cell cytotoxicity, dose response, cytotoxicity control, cherry-picked samples (AID 1159577)
# Details: HepG2 cytotoxicity counterscreen, plate reader; series mostly up to 19.5 µM
row,Compound,outcome
1,COc1ccc2c3c([nH]c2c1)[C@H](CO)N(Cc1ccccc1Cl)CC31CN(C(=O)C2CC2)C1,inactive
2,C[C@@H]1CN([C@@H](C)CO)C(=O)c2cccc(NC(=O)c3ccc(-c4nccs4)cc3)c2O[C@H]1CN(C)Cc1ccc(Cl)c(Cl)c1,inactive
3,C[C@H](O)C#Cc1cnc2c(c1)C(=O)N([C@@H](C)CO)C[C@@H](C)[C@@H](CN(C)C(=O)Cc1ccncc1)O2,inactive
4,CO[C@H]1CN(C)C(=O)c2ccc(NC(=O)c3nc4ccccc4s3)cc2OC[C@H](C)N(Cc2ccncc2)C[C@@H]1C,inactive
5,C[C@@H]1CN([C@@H](C)CO)S(=O)(=O)c2ccc(C#CC3CCCC3)cc2O[C@H]1CN(C)C(=O)Cc1ccncc1,inactive
6,CC(C)C#Cc1ccc([C@@H]2[C@H](CO)N3CCCCN(C(=O)c4ccc5c(c4)OCO5)C[C@@H]23)cc1,inactive
7,C[C@@H](O)C#Cc1ccc([C@H]2[C@H]3CN(S(=O)(=O)c4ccccc4)CCCCN3[C@H]2CO)cc1,inactive
8,COc1ccc2c3c(n(C)c2c1)[C@H](CO)N(C(=O)Nc1ccc(F)cc1)CC31CCN(C(=O)c2ccc3c(c2)OCO3)CC1,inactive
9,CC(C)(C)S(=O)N1Cc2cc(C(=O)NCc3ccc4c(c3)OCO4)nc(-c3cccc(-c4cc5ccccc5o4)c3)c2[C@H]1CCO (stereo not given in full),inactive
10,COc1ccc2c3c(n(C)c2c1)[C@@H](CO)N(C(=O)C1CCCC1)CC31CCN(C(=O)Nc2cccc(F)c2)CC1,inactive
11,O=C(Nc1ccccc1F)N1CCCCN2[C@@H](CO)[C@@H](c3ccc(C#Cc4cccnc4)cc3)[C@@H]2C1,inactive
12,C[C@H]1CN([C@@H](C)CO)S(=O)(=O)c2ccc(-c3ccc(C#N)cc3)cc2O[C@H]1CN(C)CC1CC1,inactive
13,CCS(=O)(=O)N1CCC2(CC1)CN(S(=O)(=O)c1ccc(C)cc1)[C@@H](CO)c1[nH]c3cc(OC)ccc3c12,inactive
14,Cc1cccc(S(=O)(=O)N2C[C@@H]3N[C@H](C2)C3c2ccc(-c3cccnc3)cc2)c1 (stereo not given in full),inactive
15,FC(F)(F)c1cccc(CN2[C@@H]3CNC[C@H]2[C@@H]3c2ccc(-c3cccnc3)cc2)c1,inactive
16,Fc1cccc(-c2ccc(C3[C@@H]4CN(Cc5cncnc5)C[C@H]3N4)cc2)c1 (stereo not given in full),inactive
17,c1cncc(-c2ccc(C3[C@@H]4CN(Cc5nccs5)C[C@H]3N4)cc2)c1 (stereo not given in full),inactive
18,O=C(C1CCCC1)N1CC(=O)N2[C@H](CO)[C@H](c3ccc(-c4cccnc4)cc3)[C@H]2C1,inactive
19,C[C@@H]1CN([C@H](C)CO)S(=O)(=O)c2ccc(C#Cc3ccccc3)cc2O[C@H]1CN(C)S(=O)(=O)c1cn(C)cn1,inactive
20,CC(C)C#Cc1ccc([C@@H]2[C@@H](CO)N3C(=O)CN(C(=O)C4CCCCC4)C[C@@H]23)cc1,inactive
21,CO[C@@H]1CN(C)C(=O)c2ccc(NC(=O)C3CC3)cc2OC[C@@H](C)N(Cc2ccccc2)C[C@H]1C,inactive
22,CC(=O)N1CC2(C1)[C@@H](c1ccc(-c3cccc(F)c3)cc1)[C@@H](CO)N2CC1CCCC1,inactive
23,O=C(c1ccccc1F)N1C[C@H]2[C@@H](c3ccccc31)[C@@H](CO)N2C(=O)c1ccc(F)cc1,inactive
24,CCS(=O)(=O)N1CC2(CN(Cc3ccccc3F)[C@@H](CO)c3[nH]c4cc(OC)ccc4c32)C1,inactive

row,Compound,outcome
1,CCCC(=O)Nc1ccc2c(c1)OC[C@@H](C)N(Cc1ccccc1F)C[C@@H](C)[C@H](OC)CN(C)C2=O,inactive
2,O=C(c1ccncc1)N1CC(=O)N2[C@H](C1)[C@@H](c1ccc(-c3cccnc3)cc1)[C@@H]2CO,inactive
3,O=C(C1CCCC1)N1CC(=O)N2[C@H](CO)[C@@H](c3ccc(C#CCc4ccccc4)cc3)[C@@H]2C1,inactive
4,O=C(C1CCC1)N1CC(=O)N2[C@H](CO)[C@@H](c3ccc(C#CCc4ccccc4)cc3)[C@H]2C1,inactive
5,O=C(C1CC1)N1CC(=O)N2[C@H](CO)[C@@H](c3ccc(C#CCc4ccccc4)cc3)[C@@H]2C1,inactive
6,O=C(Cc1ccccc1)N1CC(=O)N2[C@H](CO)[C@H](c3ccc(C#CCc4ccccc4)cc3)[C@H]2C1,inactive
7,O=C(C1CCC1)N1CC(=O)N2[C@H](CO)[C@@H](c3ccc(C#CCc4ccccc4)cc3)[C@@H]2C1,inactive
8,O=C(C1CCCCC1)N1CC(=O)N2[C@H](CO)[C@@H](c3ccc(C#CCc4ccccc4)cc3)[C@@H]2C1,inactive
9,COc1ccc(C#Cc2ccc([C@H]3[C@H]4CN(C(=O)c5ccccc5)CC(=O)N4[C@H]3CO)cc2)cc1,inactive
10,COc1cccc(C#Cc2ccc([C@H]3[C@@H](CO)N4C(=O)CN(C(=O)c5ccccc5)C[C@H]34)cc2)c1,inactive
11,C[C@H]1CN([C@@H](C)CO)C(=O)c2c(c3ccccc3n2C)-c2ccccc2CO[C@@H]1CN(C)S(=O)(=O)c1ccc(F)cc1,inactive
12,N#C[C@H]1[C@@H](c2ccc(C#Cc3ccccc3F)cc2)[C@@H](CO)N1C(=O)C1CCC1,inactive
13,C[C@H]1CN([C@@H](C)CO)S(=O)(=O)c2ccc(C#Cc3ccccc3)cc2O[C@H]1CN(C)C(=O)C1CC1,inactive
14,CCCC(=O)Nc1ccc2c(c1)OC[C@@H](C)N(Cc1cc(F)ccc1F)C[C@@H](C)[C@H](OC)CN(C)C2=O,inactive
15,COc1ccccc1-c1ccccc1[C@H]1[C@H](C#N)N(C(=O)C2CCC2)[C@H]1CO,inactive
16,COc1ccccc1S(=O)(=O)N(C)C[C@H]1Oc2cc(/C=C/c3ccccc3)ccc2S(=O)(=O)N([C@H](C)CO)C[C@@H]1C,inactive
17,COc1ccc(NC(=O)Nc2ccc3c(c2)[C@@H]2C[C@H](CC(=O)N[C@@H](C)c4ccccc4)O[C@H](CO)[C@@H]2O3)cc1,inactive
18,CN(C)C(=O)c1ccc(-c2ccc([C@H]3[C@H](CO)N4CCCCN(C(=O)C5CC5)C[C@@H]34)cc2)cc1,inactive
19,CN(C)CC#Cc1ccc([C@H]2[C@H](CO)N3CCCCN(C(=O)CN(C)C)C[C@@H]23)cc1,inactive
20,CN(C)CC(=O)N1C[C@@H]2N[C@H](C1)C2c1ccc(/C=C/c2ccccc2)cc1 (stereo not given in full),inactive
21,N#Cc1ccc(-c2ccc(C3[C@@H]4CN(C(=O)C5CCCCC5)C[C@H]3N4)cc2)cc1 (stereo not given in full),inactive
22,O=C(C1CC1)N1C[C@@H]2N[C@H](C1)C2c1ccc(-c2ccccc2F)cc1 (stereo not given in full),inactive
23,N#Cc1ccc(-c2ccc(C3[C@@H]4CN(C(=O)C5CCCC5)C[C@H]3N4)cc2)cc1 (stereo not given in full),inactive
24,COc1ccc(CNC(=O)C[C@H]2C=C[C@@H](NS(=O)(=O)c3cccc(OC)c3)[C@@H](CO)O2)cc1,inactive

row,Compound,outcome
1,Cc1noc(C)c1NC(=O)Nc1ccc2c(c1)C(=O)N([C@H](C)CO)C[C@@H](C)[C@@H](CN(C)S(C)(=O)=O)O2,inactive
2,N#Cc1cccc(-c2ccc(C3[C@@H]4CN(C(=O)C5CCC5)C[C@H]3N4)cc2)c1 (stereo not given in full),inactive
3,O=C(C1CC1)N1C[C@@H]2N[C@H](C1)C2c1ccc(-c2cccc(F)c2)cc1 (stereo not given in full),inactive
4,C[C@@H]1CN([C@@H](C)CO)C(=O)c2c(c3ccccc3n2C)-c2ccccc2CO[C@@H]1CN(C)C(=O)Nc1cccc(Cl)c1Cl,inactive
5,C[C@H]1CN([C@@H](C)CO)C(=O)CCCn2nncc2CO[C@@H]1CN(C)C(=O)Nc1ccc(N2CCCCC2)cc1,inactive
6,OC[C@@H]1CC[C@@H]2O[C@H](CCc3ccc(-c4ccccc4)cc3)[C@H](n3cc(-c4ccccc4)nn3)C[C@@H]2O1,inactive
7,OC[C@H]1CC[C@@H]2O[C@H](CCc3ccc(-c4ccc(F)cc4)cc3)[C@H](n3cc(C4CC4)nn3)C[C@@H]2O1,inactive
8,O=C(C[C@@H]1CC[C@@H]2[C@H](COC[C@@H](O)CN2S(=O)(=O)c2ccccc2)O1)NCc1ccc(-c2ccccc2)cc1,inactive
9,N#Cc1cccc(-c2ccc(C3[C@@H]4CN(C(=O)C5CC5)C[C@H]3N4)cc2)c1 (stereo not given in full),inactive
10,COc1cccc(CN2C[C@@H]3N[C@H](C2)C3c2ccc(-c3ccncc3)cc2)c1 (stereo not given in full),inactive
11,COc1ccc(NC(=O)Nc2cccc3c2O[C@H](CN(C)C(=O)Nc2cccc4ccccc24)[C@H](C)CN([C@@H](C)CO)C3=O)cc1,inactive
12,CC(C)NC(=O)N1[C@@H](CO)[C@@H](c2ccccc2)C12CN(Cc1ccc(F)cc1)C2,inactive
13,CO[C@@H]1CN(C)C(=O)c2cc(NC(=O)Cc3ccccc3)ccc2OC[C@H](C)N(C(=O)c2ccccc2F)C[C@@H]1C,inactive
14,CCCC(=O)N1CC2(C1)CN(Cc1ccc(Cl)cc1)[C@H](CO)c1[nH]c3cc(OC)ccc3c12,inactive
15,COc1ccc(C#Cc2cccc(-c3nc(C(=O)N[C@@H]4CCN(Cc5ccccc5)C4)cc4c3[C@@H](CCO)N(S(=O)C(C)(C)C)C4)c2)cc1OC (stereo not given in full),inactive
16,C[C@H](CO)N1C[C@H](C)[C@H](CN(C)S(=O)(=O)c2ccccc2F)OCc2ccccc2-c2c(n(C)c3ccccc23)C1=O,inactive
17,COc1cccc(-c2ccc([C@@H]3[C@H](CO)N4CCCCN(C(=O)c5ccc(F)cc5)C[C@@H]34)cc2)c1,inactive
18,COc1ccc2c3c([nH]c2c1)[C@@H](CO)N(Cc1ccccc1F)CC31CN(C(=O)C2CCCC2)C1,inactive
19,COc1ccc(NC(=O)N(C)C[C@H]2OCc3ccccc3-c3c(n(C)c4ccccc34)C(=O)N([C@H](C)CO)C[C@@H]2C)c(OC)c1,inactive
20,CC(C)c1cn([C@H]2C[C@@H]3O[C@H](CO)CC[C@@H]3O[C@@H]2CCc2ccc(C#CC3(O)CCCC3)cc2)nn1,inactive
21,COCC(=O)Nc1ccc2c(c1)OC[C@@H](C)N(C(=O)NC(C)C)C[C@@H](C)[C@@H](OC)CN(C)C2=O,inactive
22,N#C[C@@H]1[C@@H](c2ccccc2-c2ccccc2F)[C@@H](CO)N1C(=O)C1CCOCC1,inactive
